Test results as given in ChEMBL document CHEMBL3433997, “St. Jude Leishmania screening dataset” (2016).

These compounds were tested against Solute carrier family 2, facilitated glucose transporter member 1 (Homo sapiens) (UniProt P11166) (assay: ST_JUDE_LEISH: Cytotoxicity at 2uM final concentration against transgenic Leishmania Mexicana promastigotes LmGLUT1 that are glucose transport deficient and complemented with the human glucose transporter GLUT1. Activity is measured by DNA content using SYBR green in vitro).
Type: functional

Solute carrier family 2, facilitated glucose transporter member 1 (Homo sapiens), sequence (P11166 whole entry): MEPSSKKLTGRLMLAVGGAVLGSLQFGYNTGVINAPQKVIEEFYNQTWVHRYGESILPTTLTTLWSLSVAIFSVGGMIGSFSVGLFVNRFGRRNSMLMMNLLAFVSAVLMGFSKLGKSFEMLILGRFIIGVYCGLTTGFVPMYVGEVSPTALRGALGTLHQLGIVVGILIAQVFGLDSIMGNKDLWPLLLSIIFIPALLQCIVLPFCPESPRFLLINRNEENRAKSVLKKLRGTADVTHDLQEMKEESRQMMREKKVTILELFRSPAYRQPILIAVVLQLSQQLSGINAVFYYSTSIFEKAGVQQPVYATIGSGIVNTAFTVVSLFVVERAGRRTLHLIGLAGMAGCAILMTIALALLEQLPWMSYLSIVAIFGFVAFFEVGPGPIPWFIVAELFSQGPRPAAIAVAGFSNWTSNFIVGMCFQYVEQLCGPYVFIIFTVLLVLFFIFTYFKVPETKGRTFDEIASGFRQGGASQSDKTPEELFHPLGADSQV

SMILES | inhibition [%]
CC1(C)N=C(N)N=C(N)N1c1cc(Cl)c(Cl)cc1Cl | -2.58
O=C(NCCSCc1c(F)cccc1Cl)c1cnc2c(c1)nc(-c1c[nH]c(-c3ccccc3)n1)n2CCc1c[nH]cn1 | 2.77
COc1cc2nc(C)nc(Nc3ccc4c(ccn4Cc4ccccc4)c3)c2cc1OC | 5.04
Cc1cc(CNCCCCCCCNCc2ccc(Cl)cc2)ccc1O | 0.64
O=C(NCC1CCN(C/C=C/c2ccccc2)CC1)Nc1ccc(Oc2ccccc2)cc1 | 6.42
CCCN/C=N/c1cc(-c2csc(NC(=N)N)n2)cc([N+](=O)[O-])c1 | -0.32
c1cc(-c2ccc(CN3CCN(c4ccncc4)CC3)cc2)cc(-c2nc3ccccc3[nH]2)c1 | 1.81
CNc1c2c(nc3ccc(NC(=O)CCCCCCc4ccccc4)cc13)CCCC2 | 5.72
COc1ccc(F)cc1-c1ccc(C(=O)N2CCCN(c3ccc(C#N)cn3)CC2)cc1 | 0.86
O=C(NCCCN1CCC(N2CCCCC2)CC1)c1ccc(N2CCOc3ccccc32)s1 | 1.25
NC(=O)c1cccc(Nc2nccc(Nc3ccc4[nH]c(-c5ccccc5)cc4c3)n2)c1 | -0.28
O=S(=O)(c1ccc(OCc2ccc(Cl)cc2)cc1)c1cc2c(c(-c3ccc(F)cc3)c1)CCN(CC1CC1)CC2 | 2.2
C[C@H](Cc1ccc(OCCNC[C@H](O)c2cccc(Cl)c2)cc1)NC[C@H](O)c1ccc(Cl)c(Cl)c1 | 2.67
CCc1c(C(=O)NC2CCC(N3CCC(c4ccccc4OC)CC3)CC2)[nH]c2ccc(OC)cc12 (stereo not given) | 1.56
COc1ccc(C2C(C(=O)Nc3ccccc3)=C(C)Nc3c(C(=O)Nc4ccccc4)cnn32)cc1 (stereo not given) | 2.83
CC(C)(C)c1ccc(NC(=O)c2ccc(CN3CCCN(Cc4cccc(O)c4)CC3)cc2)cc1 | 0.52
N#Cc1ccc(N/C(=N\c2ccc(-c3ccccc3)cc2)NCCc2c[nH]c3ccccc23)c(O)c1 | 9.42
C[C@@H](N/C(=N\c1ccc(-c2ccccc2)cc1)Nc1ccc(C#N)cc1O)c1ccc(Br)cc1 | 2.33
CC(C)Oc1cc2c(cc1NS(=O)(=O)c1ccc(-c3ccc(Cl)s3)cc1F)CCN(C)CC2 | 39.9
COc1cc(NC(=O)Nc2ccnc3ccccc23)cc(OC)c1 | 0.62

SMILES | inhibition [%]
COc1cc(C(C)C)ccc1N1CCN(CCCCNC(=O)c2ccc(NC(=O)c3ccc(Cl)cc3)cc2)CC1 | 4.1
Cc1c(C(=O)N2CCCC(C(F)(F)F)C2)sc2cccc(F)c12 (stereo not given) | 8.1
O=C(NCCCCCN1CCC(c2c[nH]c3ccccc23)C1)Nc1ccc(Cl)c(Cl)c1 (stereo not given) | 3.7
c1ccc(Oc2ccc(Nc3ccnc4cc(-c5ccc(CN6CCOCC6)o5)ccc34)cc2)nc1 | -1.57
COc1ccc2c(NN=Cc3ccccc3)ccnc2c1 | 1.36
CN1CCCN(Cc2ccc(-c3ccc(NC(=O)c4ccc(C#N)cc4)cc3)cc2)CC1 | 0.69
Cc1ccc2[nH]c(C)cc(=NN=Cc3ccccc3F)c2c1 | 13.5
COc1cc(Cc2cnc(N)nc2N)cc(OCCCS(=O)(=O)O)c1OC | 4.25
COc1cc(-n2cnc3cc(-c4ccc([N+](=O)[O-])cc4)sc3c2=O)ccc1OCCN1CCCC1 | 19.5
COc1cccc2cc(C(=O)N[C@@H](CC(C)C)C(=O)N[C@H](/C=N/NC(=O)OC(C)(C)C)CC(=O)OC(C)(C)C)oc12 | 4.66
CC(C)NCc1ccc(-c2cccc(CN3CCC(c4ccccc4)CC3)c2)c(C(=O)NCC2CCCCC2)c1 | 7.97
Cc1ccc(F)c(OCC2CCCN(c3ccc(C(=O)NC4CC4)cn3)C2)c1 (stereo not given) | 3.46
Cn1c(=O)c(-c2c(Cl)cccc2Cl)cc2cnc(Nc3ccc(N4CCOCC4)cc3)nc21 | 34.6
CC(C)C1C(O)=C(c2ccc3ccccc3c2)C(=O)N1Cc1ccsc1 (stereo not given) | 4.27
Cc1ccc(Nc2nccc(NCC(O)c3cccc(C(F)(F)F)c3)n2)cc1 (stereo not given) | 4.66
O=C(Nc1ccc(OC2CCN(Cc3ccc(F)cc3)CC2)c(Cl)c1)c1ccoc1 | 2.65
CCN(CC)CCN(Cc1ccc(-c2ccc(C(F)(F)F)s2)cc1)C(=O)Cn1c(CCc2cccc(F)c2F)nc(=O)c2ccccc21 | 1.5
O=C(Nc1cccc(-c2cccc(-c3nc4ccccc4[nH]3)c2)c1)Nc1ccc2c(c1)OCO2 | 4.3
COc1ccc(NC(=O)NC2CCN(CCCOc3cc(C)nc4ccccc34)CC2)cc1OC | 0.88
Cc1cccc2nc(-c3cccc(-c4cccc(NC(=O)c5c[nH]cn5)c4)c3)[nH]c12 | 1.5
